# The list is not random: actives were taken first. Their share in the collection is about 1.8%.
# F508del corr – F508del CFTR correction, initial screen, CFBE line, single point. CFBE cells, YFP halide quenching; stimulated with forskolin plus potentiator P3; % fluorescence drop versus neutral controls. activity (quench increase), % at 7.58 µM. hit rate 0.36% among 350,000;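 active = mean added fluorescence quench of at least 8% versus neutral control, with both replicates also reaching 8%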;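 also: cells transiently co-express mutant CFTR-F508del with the halide-sensitive YFP; corrector assay measuring rescue of mutant channel to the surface after 24 h compound exposure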
# PAX8 inh HTS – inhibitors of PAX8-driven TPO luciferase reporter, primary screen, RMG-I cells, single concentration; SteadyGlo, 24 h; AID 652154, 2013; inhibition, % at 12.6 µM; hit rate 1.2% among 360,000;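 active = mean replicate inhibition at least 60% with every replicate also reaching 60%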;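 also: luciferase light reporting Pax8 driven TPO promoter activity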
# EWS-Fli inh – EWS/Fli-driven NR0B1 reporter inhibitors, primary screen, A673 cells, NR0B1 luciferase, luminescence, MLPCN library; viability-normalised; hit rate 0.67% among 350,000; inhibition, % at 12.6 µM; AID 651661, 2012;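 active = mean inhibition of at least 50% after viability correction, with every replicate also passing that limit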;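 also: firefly luciferase signal divided by Alamar Blue viability fluorescence both relative to DMSO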
# LGR2 inh – inhibitors of bursicon-induced LGR2 CRE-luciferase signal, primary screen, cell-based, HEK293, CRE-luciferase reporter, bursicon stimulation | Drosophila bursicon receptor LGR2 (rickets) | bursicon-stimulated, 4 h | inhibition, % at 9.99 µM | hit rate 0.35% among 380,000;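 active = drop in luminescence signal, shown as inhibition above about 50% in the replicate tests, limit read from the data, passing the limit was not always enough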;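 also: agonist challenge used bursicon conditioned medium at about half maximal strength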
# Hits are given with their value; n = inactive; u = inconclusive; x = not tested or not shown.
SMILES,F508del corr,PAX8 inh HTS,EWS-Fli inh,LGR2 inh
Cc1ccc(S(=O)(=O)N2CCCCC2CCNC(=O)C(=O)NCc2ccncc2)cc1 (configuration not stated),n,76.4,n,n
COc1ccc(S(=O)(=O)Nc2ccc3c(c2)[C@H]2C[C@H](CC(=O)NCC4CC4)O[C@@H](CO)[C@H]2O3)cc1,n,n,n,n
Cc1cc(O)c(N=Cc2cc3c(cc2[N+](=O)[O-])OCO3)cc1C,n,n,n,x
CCOc1ccccc1N1CCN(CC(=O)NC(C)c2ccccc2)CC1 (configuration not stated),n,n,n,n
O=C(Nc1ccc(N2CCN(C(=O)c3ccccc3)CC2)cc1)c1cc2ccccc2o1,x,x,x,82
CN1c2ccc(-c3cccc(C#N)c3)cc2[C@@H]2[C@@H](CCN2C(=O)NC2CCCC2)[C@H]1CO,n,n,n,n
COC(=O)C[C@@H]1CC[C@H]2[C@H](COc3ccc(NC(=O)Nc4cccc(C#N)c4)cc3C(=O)N2C)O1,n,n,n,n
CCOC(=O)CSc1ncc(OC)c(Sc2ccc(Cl)cc2)n1,x,n,x,x
CC(C)CCCCCCNC(=S)Nc1ccc(S(=O)(=O)N2CCOCC2)cc1,n,n,n,51
Cc1ccc(/C(N)=N/OC(=O)c2ccc(C)cc2Cl)cc1,x,n,n,59
O=C(C[C@H]1CC[C@H]2[C@@H](COC[C@@H](O)CN2Cc2ccc(Oc3ccccc3)cc2)O1)N1CCc2ccccc2C1,n,105,n,x
COC(=O)c1cc(C(=O)N2CCN(c3cccc(Cl)c3)CC2)cc([N+](=O)[O-])c1,8.7,n,50.9,n
O=C(CSc1nnc(Nc2ccccc2)s1)NCC1CCCO1 (configuration not stated),n,n,n,n
O=C(C[C@@H]1CC[C@@H]2[C@H](COC[C@H](O)CN2S(=O)(=O)c2ccccc2Cl)O1)N1CCC(Cc2ccccc2)CC1,n,78.5,n,n
Oc1ccc2ccccc2c1/C=C/c1ccc2c(Br)cc(Br)c(O)c2n1,13,n,n,n
Cc1nn(-c2cccc(C(F)(F)F)c2)c(Cl)c1/C=N/Nc1cccc(C(=O)O)c1,x,n,n,n
COc1ccc2c(c1)oc(=O)c1cc(OC)ccc12,n,x,n,n
CN(c1cccc(Cl)c1)S(=O)(=O)c1cccc(C(=O)Nc2nc3ccccc3[nH]2)c1,x,71,n,u
CCCN(CC(=O)Nc1ccccc1C)C(=O)CCCNC(=O)c1ccc(Cl)cc1,n,n,n,n
Oc1ccc(C[C@H]2CNC(=S)N2CC2CCCN2C[C@H](Cc2ccc(O)cc2)N2C[C@H](Cc3ccc(O)cc3)N(CC3CCCCCC3)C2=S)cc1 (some centres not stated),n,99.4,n,n
CCCCC(=O)NC(c1ccc(N(C)C)cc1)c1ccc2cccnc2c1O (configuration not stated),n,86.5,n,n
COc1ccc(C#Cc2ccc([C@H]3[C@H]4CN(C(=O)c5ccncc5)CCCCN4[C@H]3CO)cc2)cc1,9.3,n,n,n
COc1ccc(CNC(=O)C(=O)NCCC2CCCCN2S(=O)(=O)c2ccc(C)cc2)cc1 (configuration not stated),n,n,n,n
C[C@@H]1CN([C@H](C)CO)C(=O)c2cccc(NC(=O)CCCCCC(=O)Nc3ccccc3N)c2O[C@@H]1CN(C)Cc1ccc(Oc2ccccc2)cc1,n,n,n,n
COc1ccc(S(=O)(=O)N(C)C[C@@H]2OCCCC[C@H](C)Oc3ccc(NS(=O)(=O)c4ccccc4)cc3C(=O)N([C@H](C)CO)C[C@H]2C)cc1,n,75.9,n,n
SMILES,F508del corr,PAX8 inh HTS,EWS-Fli inh,LGR2 inh
CC(C)CC#Cc1ccc2c(c1)O[C@@H](CN(C)CC1CC1)[C@@H](C)CN([C@H](C)CO)S2(=O)=O,n,x,n,n
Cc1cc(Nc2ccc3c(c2)OCCO3)c2ccccc2n1,n,88,n,n
c1csc(CNc2ccc3c(c2)OCCO3)c1,x,n,n,51.4
CC(=O)c1c(C)[nH]c(C(=O)COC(=O)CCCOc2ccccc2)c1C,n,n,n,n
COc1ccc2c(c1)C(=O)N1[C@H]3c4cc(C)ccc4OC[C@@H]3[C@H](c3ccccc3)[C@]1(C)C(=O)N2,n,n,64,n
Cc1cc(N(C)C)ccc1N=Nc1ccc2ncccc2c1,n,n,n,n
Cc1ccc(S(=O)(=O)Nc2ccc3c(c2)CC(=O)N([C@H](C)CO)C[C@H](C)[C@@H](CN(C)Cc2ccc(C(F)(F)F)cc2)O3)cc1,n,n,n,n
C[C@H](CO)N1C[C@H](C)[C@H](CN(C)C(=O)Nc2cccc3ccccc23)OCCCC[C@H](C)Oc2ccc(NC(=O)NC3CCCCC3)cc2C1=O,n,n,n,60
Cc1onc(-c2ccccc2)c1CNC(=O)Nc1ccc(C(F)(F)F)cc1,n,n,n,n
COc1ccc(NC(=O)N(C)C[C@H]2OCCCC[C@@H](C)Oc3ccc(NC(=O)c4ccccc4)cc3C(=O)N([C@H](C)CO)C[C@@H]2C)cc1,n,n,n,n
COc1ccccc1Cc1c(-c2ccccc2)nc2c3ccccc3ccn12,n,n,n,n
C[C@H]1CCCCO[C@H](CN(C)C(=O)Nc2ccc(C(F)(F)F)cc2)[C@@H](C)CN([C@@H](C)CO)C(=O)c2cc(NS(=O)(=O)c3ccccc3)ccc2O1,n,79,n,n
COc1ccc2c3c([nH]c2c1)[C@@H](CO)N(C(=O)CC1CC1)CC31CN(C(=O)c2ccccc2)C1,n,x,n,n
Cc1cccc(N2CCN(C(=O)c3[nH]c(C(F)(F)F)nc3-c3ccccc3)CC2)c1C,n,77.1,n,x
O=C(Nc1ccccc1)N1CCCCN2[C@@H](CO)[C@H](c3ccc(C#Cc4ccccc4)cc3)[C@@H]2C1,8.1,72.1,n,n
C[C@@H]1CN([C@@H](C)CO)C(=O)c2cc(NS(=O)(=O)c3cn(C)cn3)ccc2O[C@H]1CN(C)Cc1ccncc1,n,n,n,n
CN(C)S(=O)(=O)c1ccc(-c2csc(N/N=C/c3ccc(O)cc3)n2)cc1,n,n,56,n
O=C(Cc1ccccn1)N[C@@H]1CC[C@@H](CCn2cc(-c3ccccc3)nn2)O[C@H]1CO,n,99,n,n
